The results in this text go back to PubChem BioAssay.

Structures are written as SMILES. Values without a mark were called inactive. For some of these results: Potency and affinity values are given separately. The source made the active and inactive calls. Unless noted, how the calls were made is not given here.

Test [1] in a line: antimalarial activity against Dd2 strain (AID 2302;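 active means growth inhibition above 50% at the single 2 µM test dose, taken to imply half-maximal potency below 2 µM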;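 further: 0% = DMSO untreated growth and 100% = chloroquine plus artemisinin killed control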). The note with it: P. falciparum Dd2 in RBCs, LDH growth readout, 72 h; at 2 µM; stronger effect = higher value.
A short description of test [2]: HepG2 cytotoxicity, primary screen, cytotoxicity control for P. falciparum antimalarial project, cell-based, ATP luminescence (AID 2303;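 active means inhibition above 50%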;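 further: 0% = DMSO wells and 100% = digitonin-killed cells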). The note with it: HepG2 viability, 24-48 h, at 10 µM, stronger effect = higher value.
Test [3] concerns the target L-lactate dehydrogenase (Plasmodium falciparum (isolate CDC / Honduras)) (UniProt Q27743). The experiment in a line: PfLDH activity inhibition – cell lysate, 3D7 strain, counter-screen for P. falciparum growth inhibition project (AID 2304).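 Further: 0% = vehicle and 100% = reference inhibitor.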 The conditions noted are these: P. falciparum 3D7 crude extract, LDH APAD/NBT absorbance; at 2 µM; stronger effect = higher value. (In general: The purpose of a counterscreen is to sort out artefacts and off-target activity.)

A short description of test [4]: inhibition of 3D7 malaria parasite growth – strain 3D7 (AID 2306).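 Further: 0% = DMSO wells and 100% = chloroquine plus artemisinin control wells.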 The conditions noted are these: P. falciparum 3D7 erythrocytic growth, LDH absorbance, 72 h; at 2 µM; stronger effect = higher value.
Test [5] deals with Calcium-dependent protein kinase 1 (Plasmodium falciparum (isolate 3D7)) (UniProt P62344). The experiment in a line: PfCDPK1 kinase inhibitors, biochemical, TCAMS library (AID 1159585; cut-off not given, nearly all actives have IC50 up to about 0.98 µM;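 further: inhibitors leave more ATP so luminescence rises with inhibition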). The note with it: recombinant PfCDPK1, Kinase-Glo ATP depletion luminescence. (In general: Kinase-Glo measures the ATP left after a reaction by luminescence.)
The target of test [6] is Plasmodium falciparum protein kinase 6 (PK6, PF3D7_1337100) (UniProt Q8IDW1). The experiment in a line: PfPK6 kinase inhibitors, biochemical, TCAMS library (AID 1159586). The note with it: recombinant PfPK6, Kinase-Glo ATP depletion luminescence.
Test [7] deals with Protein kinase 7 (PK7), Plasmodium falciparum 3D7 (PF3D7_0213400) (UniProt Q7YTF7). The test is described as follows: inhibition of Plasmodium PK7 catalytic activity – biochemical, TCAMS antimalarial set, Kinase-Glo luminescence (AID 1159587). The conditions noted are these: recombinant PfPK7, Kinase-Glo ATP depletion luminescence.
Test [8] has as its target Calcium-dependent protein kinase 4 (Plasmodium falciparum (isolate 3D7)) (UniProt Q8IBS5). The experiment in a line: PfCDPK4 kinase inhibitors, biochemical, TCAMS library (AID 1159588; cut-off not given, nearly all actives have IC50 up to about 0.91 µM). The note with it: recombinant PfCDPK4, Kinase-Glo ATP depletion luminescence.

Calcium-dependent protein kinase 1 (Plasmodium falciparum (isolate 3D7)), sequence (P62344 whole entry, looked up): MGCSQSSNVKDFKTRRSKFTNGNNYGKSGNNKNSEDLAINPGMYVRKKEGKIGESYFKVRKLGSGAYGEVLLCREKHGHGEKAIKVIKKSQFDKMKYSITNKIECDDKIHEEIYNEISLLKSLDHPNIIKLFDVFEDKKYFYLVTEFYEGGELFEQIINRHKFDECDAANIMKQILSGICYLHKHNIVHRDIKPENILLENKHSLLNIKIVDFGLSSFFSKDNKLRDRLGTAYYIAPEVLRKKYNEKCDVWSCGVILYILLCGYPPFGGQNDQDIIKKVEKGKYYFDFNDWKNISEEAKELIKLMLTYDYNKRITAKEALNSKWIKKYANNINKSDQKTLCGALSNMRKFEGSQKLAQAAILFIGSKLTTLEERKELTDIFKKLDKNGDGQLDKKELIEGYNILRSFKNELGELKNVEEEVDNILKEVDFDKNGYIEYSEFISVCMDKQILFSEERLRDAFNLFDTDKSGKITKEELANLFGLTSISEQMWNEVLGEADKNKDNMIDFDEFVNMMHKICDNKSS
Protein kinase 7 (PK7), Plasmodium falciparum 3D7 (PF3D7_0213400), sequence (Q7YTF7 1-343): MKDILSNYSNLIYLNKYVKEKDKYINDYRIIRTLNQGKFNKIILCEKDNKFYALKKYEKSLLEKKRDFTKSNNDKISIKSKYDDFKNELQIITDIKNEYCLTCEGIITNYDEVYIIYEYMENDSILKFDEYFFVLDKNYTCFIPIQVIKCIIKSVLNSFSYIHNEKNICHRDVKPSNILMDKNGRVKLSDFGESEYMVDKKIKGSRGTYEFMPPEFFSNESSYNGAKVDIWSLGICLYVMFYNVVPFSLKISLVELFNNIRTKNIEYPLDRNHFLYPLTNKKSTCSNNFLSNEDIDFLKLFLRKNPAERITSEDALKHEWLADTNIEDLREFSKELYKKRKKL
Plasmodium falciparum protein kinase 6 (PK6, PF3D7_1337100), sequence (Q8IDW1 1-305): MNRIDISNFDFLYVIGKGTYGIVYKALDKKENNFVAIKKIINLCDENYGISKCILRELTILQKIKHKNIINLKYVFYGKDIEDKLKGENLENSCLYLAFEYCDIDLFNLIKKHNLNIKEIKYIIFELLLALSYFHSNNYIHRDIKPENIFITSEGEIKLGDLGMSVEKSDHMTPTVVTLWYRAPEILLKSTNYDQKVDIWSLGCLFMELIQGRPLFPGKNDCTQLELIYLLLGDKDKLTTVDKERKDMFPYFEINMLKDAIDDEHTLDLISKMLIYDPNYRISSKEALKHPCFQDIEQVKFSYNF
L-lactate dehydrogenase (Plasmodium falciparum (isolate CDC / Honduras)), sequence (Q27743 whole entry, looked up): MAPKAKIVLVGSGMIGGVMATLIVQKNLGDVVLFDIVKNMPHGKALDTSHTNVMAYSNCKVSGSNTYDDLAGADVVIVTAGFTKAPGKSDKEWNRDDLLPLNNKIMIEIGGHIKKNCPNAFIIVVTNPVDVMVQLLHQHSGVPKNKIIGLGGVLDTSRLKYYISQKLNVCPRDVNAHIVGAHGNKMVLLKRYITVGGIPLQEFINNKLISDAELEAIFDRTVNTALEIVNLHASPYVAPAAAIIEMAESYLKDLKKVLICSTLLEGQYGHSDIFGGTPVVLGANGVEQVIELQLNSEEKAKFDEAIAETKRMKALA
Calcium-dependent protein kinase 4 (Plasmodium falciparum (isolate 3D7)), sequence (Q8IBS5 whole entry, looked up): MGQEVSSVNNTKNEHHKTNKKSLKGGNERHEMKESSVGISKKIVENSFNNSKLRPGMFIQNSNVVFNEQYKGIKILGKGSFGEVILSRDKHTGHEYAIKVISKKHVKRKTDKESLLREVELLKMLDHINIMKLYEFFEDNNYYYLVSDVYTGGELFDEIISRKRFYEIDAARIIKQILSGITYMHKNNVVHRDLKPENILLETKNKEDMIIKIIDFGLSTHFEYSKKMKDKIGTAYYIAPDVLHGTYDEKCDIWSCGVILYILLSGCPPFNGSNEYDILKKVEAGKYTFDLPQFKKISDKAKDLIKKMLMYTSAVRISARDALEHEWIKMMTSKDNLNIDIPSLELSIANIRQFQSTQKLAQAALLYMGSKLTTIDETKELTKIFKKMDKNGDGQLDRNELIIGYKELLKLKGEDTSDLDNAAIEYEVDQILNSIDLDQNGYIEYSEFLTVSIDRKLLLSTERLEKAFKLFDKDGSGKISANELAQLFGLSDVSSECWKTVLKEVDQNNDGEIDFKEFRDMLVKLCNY

The term inhibition denotes the relative decrease from the control value, in per cent. In the case of `CCn1ncc(Cl)c1CN(C)S(=O)(=O)c1ccc(Br)cc1`, the growth inhibition is 70% (active) in test [1] and 90% (active) in test [4]. Besides, the inhibition in test [2] is 9%; in test [3], 4%. For the same molecule, the result in test [5], in test [6], in test [7] and in test [8] was inactive.

Regarding `OC1(c2ccccc2)CCN(Cc2cccc(-c3c[nH]c4nc(NC5CCCC5)ncc34)c2)C1` (stereo not given), the growth inhibition in test [1] is 31%; in test [4], 92% (active). The inhibition was 42% in test [2] and -1% in test [3]. The outcome in test [5], in test [6], in test [7] and in test [8] was inactive.

Regarding `CO/C(=C\C=C\c1cc2cc(Cl)c(Cl)cc2[nH]1)C(=O)NC1CCN(CCNc2ccccc2)CC1`, the growth inhibition is 98% (active) in test [1] and 102% (active) in test [4]. For the same molecule, the figures for the inhibition in test [2] and in test [3] were 60% (active) and 1%, respectively. Moreover, the result in test [5], in test [6], in test [7] and in test [8] was inactive.

Turning to `CCCN(CC1CC1)c1nc(C)nc2c(-c3ccccc3)cc(C)cc12`, the growth inhibition in test [1] is 78% (active); in test [4], 96% (active). Also, the inhibition in test [2] is 72% (active); in test [3] it was 1%. Moreover, the outcome in test [5], in test [6], in test [7] and in test [8] was inactive.

Take `COc1ccccc1CCN(C)CCN1CCC(NC(=O)c2ccc(-c3ccc(C(F)(F)F)cc3)cc2)CC1`: the growth inhibition in test [1] is 15%; in test [4] it was 92% (active). Further, the inhibition in test [2] was 46%; in test [3], -2%. The outcome in test [5], in test [6], in test [7] and in test [8] was inactive.

Consider `COc1ccc(NC(=O)[C@H](C)Nc2cc(C)nc(NCC3CCCCC3)n2)cc1`, for which the growth inhibition in test [1] was 13%; in test [4] it was 92% (active). For the same molecule, the inhibition was 12% in test [2] and -3% in test [3]. The result in test [5], in test [6], in test [7] and in test [8] was inactive.

Take `CN1CCN(S(=O)(=O)c2cccc(Nc3nccc(N(C)c4ccc5c(c4)nc(NC(=O)c4cccs4)n5C)n3)c2)CC1`: the growth inhibition in test [1] is 59% (active); in test [4], 99% (active). Moreover, the inhibition was 25% in test [2] and -6% in test [3]. Besides, the outcome in test [5], in test [6], in test [7] and in test [8] was inactive.

On to `O=C(/C=C/c1ccc(Cl)c(Cl)c1)N1CCC(CN2CCC(c3c[nH]c4ncccc34)CC2)CC1`, for which the values for the growth inhibition in test [1] and in test [4] were 20% and 84% (active), respectively. Also, the inhibition is 38% in test [2] and -1% in test [3]. The result in test [5], in test [6], in test [7] and in test [8] was inactive.

On to `CC1(C)CCC(=Cc2ccc(Cl)cc2)CC1(O)Cn1ccnc1` (stereo not given), for which the figures for the growth inhibition in test [1] and in test [4] were 74% (active) and 99% (active), respectively. Moreover, the inhibition is 0% in test [2] and -4% in test [3]. The outcome in test [5], in test [6], in test [7] and in test [8] was inactive.

With `O=C(Nc1ccc2c(c1)OCO2)NC1CCN(c2ccnc(NCc3ccc(F)cc3)n2)CC1`, the growth inhibition in test [1] is 15%; in test [4], 88% (active). Moreover, the results for the inhibition in test [2] and in test [3] were 33% and 3%, respectively. Further, the outcome in test [5], in test [6], in test [7] and in test [8] was inactive.

For the molecule `CN(C)CCC1CCCc2ccc(NC(=O)Nc3cccc(Cl)c3Cl)cc21` (stereo not given), the growth inhibition is 11% in test [1] and 93% (active) in test [4]. Besides, the inhibition is 44% in test [2] and 5% in test [3]. For the same molecule, the outcome in test [5], in test [6], in test [7] and in test [8] was inactive.

On to `Cc1cnc(CNCc2ccc(S(=O)(=O)Nc3ccc(Oc4cccc(Cl)c4)cc3)cc2)cn1`, for which the growth inhibition was -1% in test [1] and 97% (active) in test [4]. The inhibition in test [2] is 4%; in test [3] it was 7%. Also, the result in test [5], in test [6], in test [7] and in test [8] was inactive.

In the case of `Cc1cc(CNCCCCCCNCc2ccc(Cl)cc2)ccc1O`, the results for the growth inhibition in test [1] and in test [4] were 0% and 96% (active), respectively. Further, the inhibition is 23% in test [2] and -2% in test [3]. For the same molecule, the result in test [5], in test [6], in test [7] and in test [8] was inactive.

For `NCc1ccc(CNCc2ccc(-c3ccc(-c4nc5ccc(F)cc5[nH]4)cc3)cc2)cc1`, the growth inhibition in test [1] is 99% (active); in test [4], 100% (active). The inhibition is 12% in test [2] and -3% in test [3]. Moreover, the outcome in test [5], in test [6], in test [7] and in test [8] was inactive.

Turning to `COCCCNc1sc(S(=O)(=O)c2ccccc2)nc1S(=O)(=O)c1ccc(C)cc1`, the growth inhibition in test [1] was 44%; in test [4] it was 84% (active). Moreover, the inhibition in test [2] is 7%; in test [3], -1%. Also, the result in test [5], in test [6], in test [7] and in test [8] was inactive.

As to `COc1ccc(-c2ncnc(C(F)(F)F)c2-c2ccc(Cl)cc2)c(O)c1`, the results for the growth inhibition in test [1] and in test [4] were 22% and 100% (active), respectively. Further, the inhibition in test [2] is 1%; in test [3] it was -4%. The result in test [5], in test [6], in test [7] and in test [8] was inactive.

For the molecule `COCC(=O)Nc1nc2ccccc2[nH]1`, the growth inhibition in test [1] is 1%; in test [4], 98% (active). The inhibition in test [2] is -14%; in test [3], -5%. Further, the outcome in test [5], in test [6], in test [7] and in test [8] was inactive.

Turning to `COc1cc2ncnc(Nc3ccc(OCc4ccccc4Br)c(OC)c3)c2cc1OC`, the growth inhibition in test [1] is 62% (active); in test [4], 100% (active). Further, the inhibition was 11% in test [2] and -1% in test [3]. Moreover, the result in test [5], in test [6], in test [7] and in test [8] was inactive.

On to `O=C(/C=C/c1ccc(C(F)(F)F)cc1)NCCCCCN1CCCN(C(=O)Nc2ccc(Cl)c(Cl)c2)CC1`, for which the growth inhibition was 17% in test [1] and 100% (active) in test [4]. For the same molecule, the figures for the inhibition in test [2] and in test [3] were 89% (active) and 0%, respectively. For the same molecule, the outcome in test [5], in test [6], in test [7] and in test [8] was inactive.

Take `N#Cc1ccc2c(c1)CCN(CCC1CCC(NC(=O)c3cc4cccc(Cl)c4[nH]3)CC1)CC2` (stereo not given): the results for the growth inhibition in test [1] and in test [4] were 78% (active) and 99% (active), respectively. In addition, the inhibition was 34% in test [2] and 0% in test [3]. In addition, the outcome in test [5], in test [6], in test [7] and in test [8] was inactive.
